The text below walks through data of the supplement of paper PMC6555819.

For the test, the system named is VDR:RXRa (NR concentration 270 nM, RXRa partner concentration 90 nM). Put plainly: PBM binding z-score (relative to random genomic background probes); higher = stronger binding; sequences stand for … in GC…GCGATTGACAGCGTAGAATGAAGG
How it is done:
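Protein-binding microarray (Agilent 4x180K custom design, double-stranded 60-nt probes: 5' GC cap, 34-nt variable region, 24-nt constant primer region; full probe sequence given). Purified or IVT nuclear receptor:RXRα heterodimers (3:1 NR:RXRα, mostly 270:90 nM) or homodimers were incubated for 1 h in PBS with 2% milk and no ligand, then detected with Alexa488 antibodies. Fluorescence from o1-orientation probes (~5 replicates averaged) was converted to z-scores against 500 random hg19 background probes. Variable regions are seed direct-repeat (DR0–DR5) sites, all their single-nucleotide variants and half-site ablations.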
Take ATCTCTAGGTAAAAGTACAGTGAATCCCGAGGAT: the PBM binding z-score is -0.148. CGTCAAAGTGCAAGGTAACGTAACAGAAAGCAGC had a PBM binding z-score of -0.0204.

Consider TCTAGCAGGCCAGATGGTCACTCAAGAGGTACGG, for which the PBM binding z-score is -0.443.

CCTACTGGGCCACGAATGGTCATTGATTCAGTGA returned a PBM binding z-score of -0.558. Under GCGACTGGGCCATCAGCAGGTTACCATAACTTAA stands -0.599. Under TCTAGTAGTTGAAGGGCAACCGACGAGTCCGTTT stands 0.266.

Consider TCTTTTAGATCAAAGGTTAAGAAAGCCGAAGCCT, for which the PBM binding z-score was determined as 1.51.

ACTCGGAGGACAAAGGTCATAGCTACGCCAGTGA displayed a PBM binding z-score of 4.68. The value for CAAACTAGGTCACCGGAAGGTCAAATTCCGCATG was 5.9. Under CTCGAAAGGTCGGTTGAGGTGCGTATACGGATAA stands 2.09.

CAAACTAGGTCAAGAGGCCAAAGTCCGCTTCCCG had a PBM binding z-score of 2.16.

CGAACAAGGTCAGAACAGGACAGTGAAGGATGAT showed a PBM binding z-score of 3.

Regarding CCAGACAGGTGAAAGGTAGCTCAGTCTGGTACGC, the PBM binding z-score is -0.089. The value for CCTATTAGTTGACCACAAGGGCAACCGAAGCTCG was 0.807; that for CAAACTAGGTCACAGACGTCAAAGTCCGTGCGTA was 3.26; that for AGAATGAGGTTAAGAACAGGGAAACAGAATACAT was 1.04. In turn, CCTCGGAGGACAGAACGTCAGAGCTGTCCGCTTT yielded a PBM binding z-score of -0.754. The value for CAAACTACGTCAAAGGTCAAAGTCGAGCCAACCA was 5.02; that for AGAGCGAGGGCACGCTGAGTTGATAGCAGAGTAG was 1.86; that for CCTAGCAGGCCAGGGTCAGTCAAGCATTTCGCTT was 0.634. TCTATTAGTTGAAGGGAAACCGACGAGTCCGTTT had a PBM binding z-score of 0.851. Sequence TTACCTAGGTGAAGGTCGTTGATCCCTCTGTAGA had a PBM binding z-score of 1.06. Under CCGAGTAGGTTATGGTGCATTCAGGCAACGGTGA stands 0.0938; under CCTCGGATGACAACAGGAGGTCAGAGCTGCCAGA, 1.55. Under GCTACTGGGGCAAAGCAGGTTACCATAAGGTTGG stands 0.028; under GGTAGCAGGCCATTTGGGTCACTCAATGACGGGC, 1.14; under CCTACTGGGCCAAAGGTCATTGTTTCCAATGCTC, 4.11. Under CCTATTTGGTCAAGGTCACACACGCTATAGGTAC stands 4.18; under GCTTACGGGTCAAAGGTTATTGCATGAATAGAAT, 5.54. The sequence CAAACTAGGTCCCGAAAGGTCAAAGTCGAATGAC had a PBM binding z-score of 4.92. CAAACTAGGTCATAGAGGTCAAAGTCCGTGCGTA gave a PBM binding z-score of 7.8. The value for TCTTGTAGAGCAATAGAGGTTAAGAAAGTGCGCT was 1.18; that for CCGACTGGGGCAAAGGTTAGCATACTCAGTACGA was 0.691; that for CGTCCAAGGTTAAAGGTCAGTGAAGAGATGACGG was 4.69.

TAGCCTAGGTCATTCAGGGGCCAGTAGAGAAAGC had a PBM binding z-score of 3.24. For TCTTGTAGATCAAAGGTTAAGATAGCCGAAGCCT, the PBM binding z-score came to 1.49. Under CGAAATAGGTCATTGACAGGACAGTGAATAGTAA stands 3.26; under TCTTGTAGATCAAGCTGGTTAAGAAAGCCTGAGT, 0.112; under AGAACGAGGGCATGCTGAGTTGATAGCAGAGTAG, 1.5. Under AGAATGAGTTTAAGATCAGGGAAACAGAATACAT stands 0.803.
